Source: PubChem BioAssay (NCI)
The panel holds about 83,000 compounds, 20% with a hit somewhere; the sample as a whole holds those more often.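 Single-concentration screen, 48 h exposure, 96-well plates. Endpoint: percent growth. Below 10 = active.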 Unmarked numbers belong to inactive results. The source made the active and inactive calls.

Each compound was assayed on NCI-H226 lung (assay: NCI-60 one-dose screen, 48 h (100 = growth as untreated, 0 = no growth, -100 = all killed)). Details: 10 µM unless noted.

| Structure (SMILES) | growth |
| --- | --- |
| O=C1CC(c2ccc(O)c(O)c2)Oc2cc(O)c([C@@H]3O[C@H](CO)[C@@H](O)[C@H](O)[C@H]3O)c(O)c21 (stereo partly drawn) | 98.9% |
| O=C(NCc1ccccc1)c1ccc2c(c1)NC(=O)[C@@H]1CCCN21 | 103% |
| CCc1ccc(OCc2ccccc2C(=O)Nc2ccc3nc(C)cc(N)c3c2)cc1 | -45.8% (active) |
| CSc1cccc(NC(=O)Nc2nc3c(C)cccc3s2)c1 | 83.2% |
| COC(=O)[C@]1(C)CCC[C@]2(C)[C@H]3C[C@H]4C(C(C)C)=C[C@]3(CC[C@H]21)[C@@H]1C(=O)N(CCC#N)C(=O)[C@@H]14 | 81.9% |
| CC1=C(CCCOC(=O)NCCCl)C2=C(C)C3(CC3)[C@@](C)(O)C(=O)C2=C1 | 70% |
| COc1ccc2[nH]c(-c3ccccc3)c(C=C(C#N)C#N)c2c1 | 55.1% |
| Cc1nn(-c2ccc(-c3ccc(OC(F)(F)F)cc3)cc2)c2nc(-c3ccccc3)nc(N)c12 | 88.4% |
| O=S(=O)(O)c1ccc(N=NSc2ccc3ccccc3c2)cc1 | 106% |
| O=c1c2ccccc2n(CC(O)CN2CCCC2)c2c(Br)cccc12 (stereo not drawn) | 122% |
| CS(=O)(=O)O[C@@H]1C(=O)N(c2cc3c4ccccc4ccc3c3ccccc23)[C@H]1c1ccc(F)cn1 | 63.2% |
| CC(C)(C)c1nn(-c2ccccc2)c2c1COCN2Cc1ccc(Cl)cc1 | 87.5% |
| Cc1cc(NC(=O)CNc2nc(Oc3ccc(F)cc3)nc(-c3ccc(F)cc3)n2)ccc1Cl | 98.9% |
